A short description of experiment [1]: qHTS assay to identify small molecule agonists of the vitamin D receptor (VDR) signaling pathway - cell viability counter screen (AID 743224). Further: series mostly up to about 63 µM; nearly all actives have a fitted effect of over 50% in size. In outline:
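Luminescence from CellTiter-Glo, read after 30 min at room temperature, reports viability of VDR-bla cells treated with compounds for 16 h at 37C in the wells used for the beta-lactamase FRET read.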
(In qHTS, concentration-response curves come from the screen itself.)

A short description of experiment [2]: qHTS assay to identify small molecule antagonists of the vitamin D receptor (VDR) signaling pathway - cell viability counter screen (AID 743225). Further: nearly all actives have a fitted effect of over 50% in size. In outline: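 Luminescent cell viability (CellTiter-Glo) in VDR-bla HEK 293T cells after 16 h compound exposure at 37C in the presence of 3 nM final 1-alpha,25-dihydroxy vitamin D3.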
A short description of experiment [3]: qHTS assay to identify small molecule agonists of the NFkB signaling pathway (AID 1159509; active means well fitted curve in the direction sought with a large enough effect in the signal ratio in the repeat runs, not every such curve was filed as active; the % refers to the signal ratio; further: series mostly up to about 61 µM). In outline:
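After overnight attachment, reporter cells received test compounds, DMSO or positive controls and were incubated 5 hr at 37 C. FRET substrate was then added for 1.5 hr at room temperature before dual-emission fluorescence reading.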

Experiment [4] is described as follows: qHTS assay to identify small molecule agonists of the NFkB signaling pathway - cell viability counter screen (AID 1159515; calls by dose curve; further: series mostly up to about 61 µM; nearly all actives have a fitted effect of over 55% in size). Put shortly: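 Luminescence from CellTiter-Glo (30 min, room temperature) gives viability, measured in the same wells as the beta-lactamase reporter read. Cells were NFkB-bla ME-180, 2,000 per well, treated 5 hr with compounds.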
Experiment [5] in a line: qHTS assay to identify small molecule agonists of the endoplasmic reticulum stress response signaling pathway (AID 1159516; active means well fitted activation curve with a large enough effect in the signal ratio in the repeat runs, not every such curve was filed as active; the % refers to the signal ratio). Put shortly: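 Read-out is beta-lactamase cleavage of a FRET substrate (405 nm excitation; 460 and 530 nm emissions) in ESRE-bla HeLa cells after a 5 hr compound exposure at 37 C. Substrate incubation ran 2 hr at room temperature.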
Experiment [6] can be described thus: qHTS assay to identify small molecule antagonists of the retinoid-related orphan receptor gamma (ROR-gamma) signaling pathway - cell viability counter screen (AID 1159520). Further: nearly all actives have a fitted effect of over 50% in size. Put shortly: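 Tet-on ROR gamma CHO cells (1,000/well) were plated 4 hr, given compounds in DMSO for 2 hr at 37 C, then induced with 1 uM final doxycycline for 16 hr. Viability was read as ATP by CellTiter-Glo luminescence after 30 min.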

Experiment [7] addresses Nuclear receptor ROR-gamma (Homo sapiens) (UniProt P51449). Briefly: qHTS assay to identify small molecule antagonists of the retinoid-related orphan receptor gamma (ROR-gamma) signaling pathway (AID 1159521; further: nearly all actives have a fitted effect of over 50% in size; further: potency means the concentration at half of the fitted maximal effect). Put shortly:
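CHO cells expressing RORγ under a TET-on promoter, luciferase under RORE control. Dox 1 uM final, 16 h; compounds added 2 h prior. Luminescence decrease measured.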

Experiment [8] in a line: qHTS assay to identify small molecule agonists of the AP-1 signaling pathway - cell viability counter screen (AID 1159525; calls by dose curve; further: nearly all actives have a fitted effect of over 55% in size). In outline: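 ME-180 AP-1-bla, 2500 cells/well, Opti-MEM + 0.5% dialyzed FBS; overnight 37 °C; cpd 15-pt titration, 5 h 37 °C; CellTiter-Glo 30 min RT; luminescence read; normalised to TOAB and DMSO controls.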
Experiment [9] can be described thus: qHTS assay to identify small molecule agonists of the AP-1 signaling pathway (AID 1159526; calls by dose curve).
Experiment [10] has as its target Retinoic acid receptor RXR-alpha (Homo sapiens) (UniProt P19793). In words: qHTS assay to identify small molecule agonists of the RXR signaling pathway (AID 1159527; calls by dose curve; further: nearly all actives have a fitted effect of over 35% in size). In outline:
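Beta-lactamase reporter assay, agonist format. Engineered HEK 293T line, charcoal-stripped FBS at 2%, overnight (16 hr) exposure, fluorescence at 460 and 530 nm after 405 nm excitation.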

Experiment [11] can be described thus: qHTS assay to identify small molecule agonists of the RXR signaling pathway - cell viability counter screen (AID 1159529). Put shortly:
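Same-well viability check after the LiveBLAzer FRET read: CellTiter-Glo added, luminescence measured after 30 min at room temperature. Reporter HEK 293T cells had been treated with compounds for 16 hr following a 5 hr preincubation.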

Experiment [12] in a line: qHTS assay to identify small molecule antagonists of the retinoid acid receptor (RAR) signaling pathway - cell viability counter screen (AID 1159551). Further: nearly all actives have a fitted effect of over 35% in size. Put shortly:
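Luminescent ATP quantitation (CellTiter-Glo) gave cell viability in C3RL4 cells exposed to test chemicals for 6 h at 37 C alongside 1 uM final retinol.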

The nature of experiment [13]: qHTS assay to identify small molecule antagonists of the retinoic acid receptor (RAR) signaling pathway (AID 1159552; further: nearly all actives have a fitted effect of over 50% in size). In outline: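 Readout: luciferase luminescence, 30 min post-reagent at RT. Setup: C3RL4 RARE reporter cells, compounds plus retinol 1 uM final, 6 hr incubation at 37 C and 5% CO2.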
Experiment [14] is described as follows: qHTS assay to identify small molecule agonists of the retinoic acid receptor (RAR) signaling pathway (AID 1159553). In outline: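 Luminescence from a RARE-driven luciferase reporter in C3RL4 cells served as the read-out, measured after 30 min with detection reagent at room temperature. Compounds in DMSO were applied for 6 hr at 37 C following overnight seeding.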

Experiment [15] is described as follows: qHTS assay to identify small molecule antagonists of the estrogen related receptor (ERR) signaling pathway - cell viability counter screen (AID 1224818).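 Further: series mostly up to about 46 µM; viability measured after 17.5 h of compound exposure.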 In outline:
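Multiplexed counter screen to separate cytotoxic compounds from true ERR modulators. ERR cells received DMSO-dissolved compounds after a 6 h pre-incubation, were exposed 17.5 h at 37 C, then assayed with CellTiter-Fluor fluorescence.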

The nature of experiment [16]: qHTS assay to identify small molecule antagonists of the estrogen related receptor (ERR) signaling pathway (AID 1224819). Put shortly:
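Seed ERR cells 2,000/well; rest 6 h at 37 C/5% CO2; pin compounds in DMSO; incubate 18 h at 37 C; add One-Glo; wait 30 min at room temperature; measure luminescence.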

A short description of experiment [17]: qHTS assay to identify small molecule agonists of the estrogen related receptor (ERR) signaling pathway (AID 1224820). In outline:
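Quantitative HTS of the LOPAC library used NTP ERR reporter cells treated 18 h at 37 C. Signal is luminescence after One-Glo addition and a 30 min room-temperature incubation.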

Experiment [18] has as its system estrogen-related receptor alpha (ERRalpha) with PGC-1alpha coactivator, human. Briefly: qHTS assay to identify small molecule antagonists of the estrogen related receptor signaling pathway with the pleiotropic PPARgamma coactivator (PGC) (AID 1224821; calls by dose curve). Put shortly: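 Quantitative HTS for antagonism: PGC/ERR cells received compounds after 6 h attachment and were incubated 18 h at 37 C, with luminescence (One-Glo) as the endpoint.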

Experiment [19] in a line: qHTS assay to identify small molecule antagonists of the estrogen related receptor signaling pathway with the pleiotropic PPARgamma coactivator (PGC) cell viability counter screen (AID 1224822;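 further: series mostly up to about 46 µM; viability read after 17.5 h compound exposure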). In outline:
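Cells: PGC/ERR, 2,000/well, 1536-well format. Pre-incubation 6 h, 37 C/5% CO2. Compound exposure 17.5 h, 37 C. Detection: CellTiter-Fluor, 30 min, fluorescence.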

Inconclusive results are not listed. Active and inactive are the calls of the source. Unless noted, the call rests on the fitted dose curve; in most records, active means well fitted curve in the direction sought with a large enough effect in the repeat runs; inconclusive means weak or mixed curves; inactive means no such curve, though single readings can be large; an effect the other way counts as inactive or inconclusive.

Sequence of Retinoic acid receptor RXR-alpha (Homo sapiens) (P19793 whole entry, looked up): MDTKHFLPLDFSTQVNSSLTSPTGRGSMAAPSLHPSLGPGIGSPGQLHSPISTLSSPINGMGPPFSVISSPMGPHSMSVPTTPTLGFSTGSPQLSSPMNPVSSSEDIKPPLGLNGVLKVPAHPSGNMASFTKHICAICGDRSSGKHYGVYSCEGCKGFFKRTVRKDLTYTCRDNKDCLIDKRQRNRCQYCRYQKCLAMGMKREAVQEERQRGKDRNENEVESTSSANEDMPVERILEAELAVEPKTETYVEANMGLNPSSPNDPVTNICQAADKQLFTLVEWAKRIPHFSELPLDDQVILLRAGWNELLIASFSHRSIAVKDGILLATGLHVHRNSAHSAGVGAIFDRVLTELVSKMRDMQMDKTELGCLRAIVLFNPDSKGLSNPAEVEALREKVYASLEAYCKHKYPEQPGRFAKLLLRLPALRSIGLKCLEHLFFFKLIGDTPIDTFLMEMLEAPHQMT

For `O=C(O)CC(Cl)C(=O)O` (configuration not stated), the Potency entry in experiment [1], in experiment [2], in experiment [4], in experiment [6], in experiment [7] and in experiment [8] was “inactive” throughout. Moreover, the Potency entry in [10], in experiment [11], in experiment [12] and in [13] was “inactive” throughout. For the same compound, the call in experiment [3], in [5] and in experiment [9] was inactive.
With `C[C@@H]1CC[C@H]2[C@@H](C)C(=O)O[C@@H]3O[C@@]4(C)CC[C@@H]1[C@]32OO4`, the Potency entry in experiment [1], in [2], in [4], in experiment [6], in experiment [8] and in [11] was “inactive” in each case. Also, the Potency entry in experiment [12] is “inactive”. Besides, the compound was called inactive in experiment [3], in experiment [5] and in [9]. For the same compound, in [7], the Potency was 237 nM (active).
Take `Cc1cc(=O)[nH]o1`: the Potency result in [1], in experiment [2], in [4], in [6], in experiment [7] and in experiment [8] was “inactive” in each case. Besides, the Potency result in [10], in experiment [11] and in experiment [12] was “inactive” each time. Moreover, the call in [3], in experiment [5] and in experiment [9] was inactive.
Regarding `c1ccc(C2CC2)c(OCC2=NCCN2)c1`, the Potency entry in experiment [1], in experiment [2], in experiment [4], in experiment [6], in experiment [7] and in experiment [8] was “inactive” throughout. Also, the Potency entry in [10], in experiment [11], in [12], in [14], in experiment [18] and in experiment [19] was “inactive” throughout. Further, the outcome in experiment [3], in [5], in experiment [9], in experiment [15], in experiment [16] and in experiment [17] was inactive.
As to `O=C(NC(=O)c1c(F)cccc1F)Nc1ccc(OC(F)(F)C(F)OC(F)(F)F)c(Cl)c1` (configuration not stated), the Potency result in experiment [1], in [2], in [4], in experiment [6], in [7] and in [8] was “inactive” throughout. Also, the Potency result in experiment [11] and in experiment [12] was “inactive” in each case. In addition, the call in experiment [3], in experiment [5] and in experiment [9] was inactive.
For the compound `C=CC(C)=O`, the Potency result in experiment [1], in [2], in experiment [4], in [6], in experiment [8] and in experiment [10] was “inactive” in each case. Also, the Potency entry in experiment [11] and in [12] was “inactive” throughout. Also, the result in [3], in experiment [5] and in experiment [9] was inactive.
With `C=CCCl`, the Potency result in experiment [1], in experiment [2], in [4], in experiment [6], in experiment [8] and in [10] was “inactive” throughout. Moreover, the Potency entry in experiment [11], in experiment [12], in experiment [13] and in experiment [14] was “inactive” each time. The call in experiment [3], in experiment [5] and in experiment [9] was inactive.
Turning to `CC(=O)CCC(C)=O`, the Potency entry in [1], in experiment [2], in experiment [4], in experiment [6], in experiment [7] and in [8] was “inactive” throughout. Moreover, the Potency result in [11] and in experiment [12] was “inactive” each time. Also, the compound was classed as inactive in [3], in experiment [5] and in experiment [9].
On to `Clc1cc(Cl)c(Cl)c(Cl)c1`, for which the Potency entry in experiment [1], in experiment [2], in experiment [4], in experiment [6], in experiment [8] and in experiment [10] was “inactive” in each case. Moreover, the Potency entry in [11], in [12], in [13] and in [14] was “inactive” each time. The call in [3], in experiment [5] and in [9] was inactive.
For the compound `CCCCN=C=O`, the Potency entry in experiment [1], in experiment [2], in [4], in experiment [6], in experiment [7] and in experiment [8] was “inactive” each time. Further, the Potency result in experiment [10], in [11], in experiment [12], in experiment [13] and in experiment [14] was “inactive” each time. Also, the compound was called inactive in [3], in experiment [5] and in experiment [9].

For the origin of these results see PubChem BioAssay (Tox21).
